# Results published in PubChem BioAssay (EPA / NIEHS).
# Some compounds were tested as several samples or in several runs, with calls that do not always agree. The source made the active and inactive calls. The calls were made as follows: active = hit-call score of the fitted dose curve at least 0.9, where 1 is the maximum; inactive = score below 0.9.
# Experiment: ATG_Oct_MLP_CIS: Attagene CIS-FACTORIAL HepG2 Assay for human Octamer-Binding Transcription Factor (Oct) (AID 2282993)
# Conditions: HepG2 Attagene cis-factorial Oct reporter, mRNA; actives raise or lower the signal
# Procedure, shortened: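 Read-out: reporter mRNA via RT-PCR plus capillary electrophoresis of 6-FAM-labelled fragments. Transiently transfected HepG2, 24 h exposure, endogenous TF activity on cis elements. Gain or loss of signal fitted relative to DMSO.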
SMILES,outcome,AC50
OC(Cc1ccccc1Cl)(Cn1cncn1)C1(Cl)CC1 (centres undefined),inactive,–
O=S(=O)(C(Cl)(Cl)Cl)C(Cl)(Cl)Cl,–,16.4 µM (active)
Cc1cc(Cl)ccc1OC(C)C(=O)O (centres undefined),inactive,–
O=C(Cc1ccccc1)OCCc1ccccc1,inactive,–
Nc1ncn[nH]1,inactive,–
CCOP(=S)(OCC)OP(=S)(OCC)OCC,inactive,–
O=[N+]([O-])c1ccc(Nc2ccccc2)cc1,inactive,–
C[C@]12CC[C@@H](O)C[C@@H]1CC[C@@H]1[C@@H]2CC[C@]2(C)C(=O)CC[C@@H]12,inactive,–
Oc1cccc(-c2ccccc2)c1,inactive,–
NC(=O)CCl,inactive,–
O=c1oc2ccccc2c(O)c1C(CC(O)c1ccc(-c2ccc(Br)cc2)cc1)c1ccccc1 (centres undefined),inactive,40.9 µM (active)
C#CCOC(=O)/C=C(C)/C=C/CC(C)CCCC(C)C (centres undefined),–,35.7 µM (active)
CCCCCCCCCCCCN(C)C,–,54.9 µM (active)
CCOC(=O)CCN(SN(C)C(=O)Oc1cccc2c1OC(C)(C)C2)C(C)C,inactive,–
Cc1ccccc1OP(=O)(Oc1ccccc1C)Oc1ccccc1C,–,119 µM (active)
O=S(=O)(c1ccc(Cl)cc1)c1cc(Cl)c(Cl)cc1Cl,inactive,–
N#CCCC(Br)(C#N)CBr (centres undefined),–,50 µM (active)
CCOC(=O)CC(=O)CCl,–,24.3 µM (active)
O=C1C=CC(=O)c2ccccc21,inactive,–
CC(C)(COCC1CO1)COCC1CO1 (centres undefined),inactive,–
Oc1ccc(Cc2ccc(O)cc2)cc1,inactive,–
CC(C=O)Cc1ccc2c(c1)OCO2 (centres undefined),inactive,–
Nc1c(Oc2ccccc2)cc(O)c2c1C(=O)c1ccccc1C2=O,inactive,–
